# Data taken from PubChem BioAssay (NCATS).
# Unmarked numbers belong to inactive results. No rule for the calls is given here.
# Tested on: HIV-1 nucleocapsid protein NCp7 (binding to TG oligonucleotide)
# Experiment: HIV Nucleocapsid (AID 346);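 also: potency is for inhibitors that block NC binding and lower polarization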
# Conditions: HIV-1 NC / fluorescein-TGTGTGTG probe, fluorescence polarization
# Outline: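 10 nM TG4xF probe with 100 nM nucleocapsid protein in high-salt Hepes pH 7.5 (250mM NaCl) containing 1uM ZnCl2 and reducing agents. Compound inhibition of binding was read as fluorescein polarization after 1 hr at room temperature.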
# Potency is read from the fitted curve at half-maximal effect.
row,SMILES,Potency [µM]
1,COC(=O)N1CCC2(CC1)CCN(c1ccncc1)CC2,> 20
2,CC(=O)NCCNc1nc(-c2ccc3c(c2)OCO3)nc2ccccc12,> 20
3,COc1ccc(-c2nc3cnc(Nc4cccc(OC)c4)nc3n(CCC#N)c2=O)cc1,> 20
4,COc1cccc(Cn2c(=O)cnc3cnc(N4CCOCC4)nc32)c1,> 20
5,COc1ccc(NC(=O)N2CCCC3(CCN(C(=O)c4ccc(OC)cc4)CC3)C2)cc1,> 20
6,COc1ncc2nc(-c3ccccc3)c(=O)n(C3CC3)c2n1,> 20
7,O=c1c(-c2ccc(Cl)cc2)nc2cnc(N3CCOCC3)nc2n1CCc1ccccc1,> 4
8,Cc1noc(C)c1-c1ccc2ncnc(N3CCOCC3)c2c1,> 20
9,COc1ccc2[nH]cc(CCNc3cc(-c4ccccc4C)ncn3)c2c1,> 20
10,COCCn1c(=O)c(-c2cccc(Cl)c2)nc2cncnc21,> 20
11,CN(C)c1ncc2nc(CCc3ccccc3)c(=O)n(C[C@H]3CCCO3)c2n1,> 20
12,O=c1c(-c2cccs2)nc2cnc(Oc3cccc(Cl)c3)nc2n1C1CC1,> 20
13,O=C(c1cnccn1)N1CCC[C@@]2(CCN(Cc3ccncc3)C2)C1,> 20
14,Cc1cccc(CNc2ccnc(-c3cccnc3)n2)c1,> 20
15,O=C(c1csnn1)N1CCC2(CCCN(c3ccncc3)C2)CC1,> 20
16,Cn1cccc1C(=O)N1CCC2(CCN(Cc3ccc(C#N)cc3)CC2)CC1,> 20
17,COc1ccc(Oc2ncc3nc(-c4cccc(C#N)c4)c(=O)n(Cc4cccc(OC)c4)c3n2)cc1,> 20
18,COc1ncc2ncc(=O)n(Cc3cccs3)c2n1,> 20
19,CN(C)c1ncc2nc(-c3cc(F)cc(F)c3)c(=O)n(-c3ccccc3)c2n1,> 4
20,Cc1cccc(CNc2cc(-c3ccc(N(C)C)cc3)ncn2)c1,> 20

row,SMILES,Potency [µM]
1,COCCn1c(=O)c(-c2ccccc2)nc2cnc(Oc3ccccc3)nc21,> 20
2,Cc1noc(C)c1C(=O)N1CCC[C@@]2(CCN(Cc3ccccc3)C2)C1,> 20
3,COc1ccc(NC(=O)N2CC[C@@]3(CCCN(C(=O)c4cccn4C)C3)C2)cc1,> 20
4,CN(Cc1ccco1)c1ncncc1-c1ccoc1,> 20
5,COc1ncc2nc(-c3ccccc3)c(=O)n(C)c2n1,> 20
6,COc1ccc(C(=O)N2CCC3(CC2)CCN(c2ccncc2)CC3)cc1,> 20
7,COc1ncc2nc(-c3cc(F)cc(F)c3)c(=O)n(CCC#N)c2n1,> 20
8,CC(=O)N1CCC2(CCCN(C(=O)Nc3cccc(F)c3)C2)CC1,> 20
9,CC(=O)N1CCC2(CC1)CN(c1ccccn1)C2,> 20
10,Cc1noc(C)c1-c1cncnc1NCc1ccccc1,> 20
11,CS(=O)(=O)N1CCC2(CCN(c3cccc(-c4ccccc4)c3)CC2)CC1,> 20
12,CS(=O)(=O)N1CCC2(CCN(C(=O)Nc3cccc(F)c3)CC2)CC1,> 20
13,CN1CCN(c2ncc3nc(-c4ccccc4)c(=O)n(-c4ccccc4)c3n2)CC1,> 20
14,CS(=O)(=O)N1CCC2(CCCN(c3cccc(-c4ccccc4)c3)C2)CC1,> 20
15,Cc1nc2cnc(N3CCNCC3)nc2n(-c2ccccc2)c1=O,> 20
16,COc1ccccc1CNc1ccnc(-c2ccccc2Cl)n1,> 20
17,CN(C)c1ncc2nc(-c3ccc(F)cc3)c(=O)n(C)c2n1,> 20
18,O=C(c1cccc(F)c1)N1CCC2(CCCN(c3ccccn3)C2)CC1,> 20
19,CCNc1ncc2nc(-c3cn(C)c4ccccc34)c(=O)n(-c3ccccc3)c2n1,16.4
20,O=c1c(-c2cccs2)nc2cncnc2n1C1CC1,> 20
